This note sets out measurements from the supplement of paper PMC3342239.

Counter-ions that a name gives are not always drawn.

For the first test, the system named is Saccharomyces cerevisiae. Briefly: fraction of cells in G1 phase (DNA content, flow cytometry); higher = more cells with unreplicated DNA (G1 delay). Particulars: temperature: 30 C; YPD; BY4741 PDR5+ SNQ2+; drug added to: actively dividing cells; 4.33 h. The procedure: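 S. cerevisiae cultures in YPD at 30°C were treated with each drug of the Enzo FDA-approved library at 20 µg/ml (final µM given per drug). Cells were fixed after 6–7 h (S1) or 6 h (S2), or after 4.33 h for BY4741 (S3), then stained with SYTOX Green. %G1 is the Dean-Jett-Fox G1 peak area divided by the G1+G2/M peak areas, written as a fraction and averaged over at least two independent experiments. DMSO reference: mean ~0.49; >0.60 is called High G1 and <0.3876 Low G1. Scale: lower means mitotic delay.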
For `CC1C=CC=CCCC=CC=CC=CC=CC(OC2OC(C)C(O)C(N)C2O)CC2OC(O)(CC(O)C(O)CCC(O)CC(O)CC(O)CC(=O)OC(C)C(C)C1O)CC(O)C2C(=O)O` (stereo not given) [Nystatin] (21.5955 µM), the “fraction of cells in G1 phase” value worked out at 0.549.

In the case of `CCCCC(C#N)(Cn1cncn1)c1ccc(Cl)cc1` (stereo not given) [Myclobutanil] (69.2563 µM), the “fraction of cells in G1 phase” value worked out at 0.536.

With `C[C@]12CC[C@H](O)CC1=CC[C@@H]1[C@@H]2CC[C@]2(C)C(=O)CC[C@@H]12` [Dehydroepiandrosterone] (69.34 µM), the “fraction of cells in G1 phase” value is 0.501.

As to `C#C[C@]1(O)CC[C@H]2[C@@H]3CCC4=CC(=O)CCC4=C3C=C[C@@]21CC` [Gestrinone] (64.8457 µM), the “fraction of cells in G1 phase” value turned out to be 0.423.

Still in this test, the particulars now being: temperature: 30 C; YPD; JTY2953 pdr5 snq2 (sensitized); drug added to: actively dividing cells; 6 h.
For `CC1C=CC=CCCC=CC=CC=CC=CC(OC2OC(C)C(O)C(N)C2O)CC2OC(O)(CC(O)C(O)CCC(O)CC(O)CC(O)CC(=O)OC(C)C(C)C1O)CC(O)C2C(=O)O` (stereo not given) [Nystatin] (21.5955 µM), the “fraction of cells in G1 phase” value was determined as 0.699.

With `O=c1[nH]c2ccccc2n1C1CCN(CCCC(c2ccc(F)cc2)c2ccc(F)cc2)CC1` [Pimozide] (43.3313 µM), the “fraction of cells in G1 phase” value amounted to 0.344.

`CCCCC(C#N)(Cn1cncn1)c1ccc(Cl)cc1` (stereo not given) [Myclobutanil] (69.2563 µM): the “fraction of cells in G1 phase” value was determined as 0.766.

Regarding `C[C@]12Cc3c[nH]nc3C[C@@H]1CC[C@@H]1[C@@H]2CC[C@@]2(C)[C@H]1CC[C@]2(C)O` [Stanozolol] (60.8824 µM), the “fraction of cells in G1 phase” value is 0.497.

Turning to `C[C@]12CC[C@H](O)CC1=CC[C@@H]1[C@@H]2CC[C@]2(C)C(=O)CC[C@@H]12` [Dehydroepiandrosterone] (69.34 µM), the “fraction of cells in G1 phase” value worked out at 0.719.

For `C#C[C@]1(O)CC[C@H]2[C@@H]3CCC4=CC(=O)CCC4=C3C=C[C@@]21CC` [Gestrinone] (64.8457 µM), the “fraction of cells in G1 phase” value was 0.736.

Staying with this test, now noted: temperature: 30 C; YPD; JTY2953 pdr5 snq2 (sensitized); drug added to: cultures diluted from stationary phase; 6-7 h.
Take `CC1C=CC=CCCC=CC=CC=CC=CC(OC2OC(C)C(O)C(N)C2O)CC2OC(O)(CC(O)C(O)CCC(O)CC(O)CC(O)CC(=O)OC(C)C(C)C1O)CC(O)C2C(=O)O` (stereo not given) [Nystatin] (21.5955 µM): the “fraction of cells in G1 phase” value worked out at 0.665.

In the case of `CCCC(=O)OCC[N+](C)(C)C` [Butyrylcholine Cl] (114.768 µM), the “fraction of cells in G1 phase” value came to 0.504.

Consider `O=c1[nH]c2ccccc2n1C1CCN(CCCC(c2ccc(F)cc2)c2ccc(F)cc2)CC1` [Pimozide] (43.3313 µM), for which the “fraction of cells in G1 phase” value was 0.85.

With `CN(C)[C@@H]1C(=O)C(C(N)=O)=C(O)[C@@]2(O)C(=O)C3=C(O)c4c(O)cccc4[C@@](C)(O)[C@H]3C[C@@H]12` [Tetracycline] (44.9999 µM), the “fraction of cells in G1 phase” value worked out at 0.471.

Turning to `C=CCN1CC[C@]23c4c5ccc(O)c4O[C@H]2C(=O)CC[C@@]3(O)[C@H]1C5` [Naloxone HCl] (61.0904 µM), the “fraction of cells in G1 phase” value was 0.488.

`Oc1ccc2c3c1O[C@H]1c4[nH]c5ccccc5c4C[C@@]4(O)[C@@H](C2)N(CC2CC2)CC[C@]314` [Naltrindole HCl] (48.2499 µM): the “fraction of cells in G1 phase” value is 0.504.

In the case of `O=c1[nH]c2ccccc2n1CCCN1CCC(n2c(=O)[nH]c3cc(Cl)ccc32)CC1` [Domperidone] (46.957 µM), the “fraction of cells in G1 phase” value worked out at 0.505.

Turning to `CCCCC(C#N)(Cn1cncn1)c1ccc(Cl)cc1` (stereo not given) [Myclobutanil] (69.2563 µM), the “fraction of cells in G1 phase” value turned out to be 0.667.

With `CC(C)(C)NCC(O)c1ccccc1Cl` (stereo not given) [Tulobuterol] (87.8208 µM), the “fraction of cells in G1 phase” value was 0.493.

As for `NCCCNCCSP(=O)(O)O` [Amifostine] (93.3599 µM), the “fraction of cells in G1 phase” value was determined as 0.512.

With `C[C@]12CCC(=O)C(O)=C1CC[C@@H]1[C@@H]2CC[C@]2(C)C(=O)CC[C@@H]12` [Formestane] (66.1338 µM), the “fraction of cells in G1 phase” value is 0.566.

As for `CC(O)(CS(=O)(=O)c1ccc(F)cc1)C(=O)Nc1ccc(C#N)c(C(F)(F)F)c1` (stereo not given) [Bicalutamide] (46.4705 µM), the “fraction of cells in G1 phase” value turned out to be 0.493.

`CC(=O)O[C@H]1C[C@@H]2CC[C@@H]3[C@H](CCC4(C)[C@H]3C[C@H]([N+]3(C)CCCCC3)[C@@H]4OC(C)=O)C2(C)C[C@@H]1[N+]1(C)CCCCC1` (stereo not given in full) [Pancuronium Br] (34.9114 µM): the “fraction of cells in G1 phase” value was 0.487.

As to `C#C[C@]1(O)CC[C@H]2[C@@H]3CCC4=CC(=O)CC[C@]4(C)[C@H]3CC[C@@]21C` [Ethisterone] (64.009 µM), the “fraction of cells in G1 phase” value was found to be 0.462.

In the case of `c1ccc2c(c1)OCC(C1=NCCN1)O2` (stereo not given) [Idazoxan] (97.9286 µM), the “fraction of cells in G1 phase” value amounted to 0.48.

For `CC[C@H](C)[C@H]1O[C@]2(C=C[C@@H]1C)C[C@@H]1C[C@@H](C/C=C(\C)[C@@H](O[C@H]3C[C@H](OC)[C@@H](O[C@H]4C[C@H](OC)[C@@H](O)[C@H](C)O4)[C@H](C)O3)[C@@H](C)/C=C/C=C3\CO[C@@H]4[C@H](O)C(C)=C[C@@H](C(=O)O1)[C@]34O)O2.CO[C@H]1C[C@H](O[C@H]2[C@H](C)O[C@@H](O[C@@H]3/C(C)=C/C[C@@H]4C[C@@H](C[C@]5(C=C[C@H](C)[C@@H](C(C)C)O5)O4)OC(=O)[C@@H]4C=C(C)[C@@H](O)[C@H]5OC/C(=C\C=C\[C@@H]3C)[C@]54O)C[C@@H]2OC)O[C@@H](C)[C@@H]1O` [Abamectin] (22.9069 µM), the “fraction of cells in G1 phase” value was found to be 0.516.

As for `CCN(C)C(=O)Oc1cccc([C@H](C)N(C)C)c1` [Rivastigmine] (79.8902 µM), the “fraction of cells in G1 phase” value was 0.504.

With `Oc1ccc2c3c1O[C@H]1[C@@H](O)CC[C@@]4(O)[C@@H](C2)N(CC2CCC2)CC[C@]314` [Nalbuphine HCl] (55.9513 µM), the “fraction of cells in G1 phase” value amounted to 0.469.

Regarding `CC(C)CC(N(C)C)C1(c2ccc(Cl)cc2)CCC1` (stereo not given) [Sibutramine HCl] (71.4652 µM), the “fraction of cells in G1 phase” value came out at 0.516.

Regarding `C[C@]12Cc3c[nH]nc3C[C@@H]1CC[C@@H]1[C@@H]2CC[C@@]2(C)[C@H]1CC[C@]2(C)O` [Stanozolol] (60.8824 µM), the “fraction of cells in G1 phase” value amounted to 0.801.

In the case of `C=CCN1CC[C@]23c4c5ccc(O)c4O[C@H]2/C(=N/N=C2\CC[C@@]4(O)[C@H]6Cc7ccc(O)c8c7[C@@]4(CCN6CC=C)[C@H]2O8)CC[C@@]3(O)[C@H]1C5` [Naloxonazine 2HCl] (30.7323 µM), the “fraction of cells in G1 phase” value is 0.456.

Consider `C[C@@H]1O[C@@H](O[C@H]2C[C@@H](O)[C@]3(CO)[C@H]4[C@H](O)C[C@]5(C)[C@@H](C6=CC(=O)OC6)CC[C@]5(O)[C@@H]4CC[C@]3(O)C2)[C@H](O)[C@H](O)[C@H]1O` [Ouabain] (27.4424 µM), for which the “fraction of cells in G1 phase” value stood at 0.521.

As for `CN1C[C@H](C(=O)N[C@]2(C)O[C@@]3(O)[C@@H]4CCCN4C(=O)[C@H](Cc4ccccc4)N3C2=O)C=C2c3cccc4[nH]cc(c34)C[C@H]21` [Ergotamine D-tartrate] (34.3833 µM), the “fraction of cells in G1 phase” value worked out at 0.499.

With `C[C@]12CC[C@H](O)CC1=CC[C@@H]1[C@@H]2CC[C@]2(C)C(=O)CC[C@@H]12` [Dehydroepiandrosterone] (69.34 µM), the “fraction of cells in G1 phase” value is 0.633.

Regarding `CC(N)C(O)c1ccccc1` (stereo not given) [Phenylpropanolamine] (132.266 µM), the “fraction of cells in G1 phase” value was 0.466.

For the molecule `O=P1(NCCCl)OCCCN1CCCl` (stereo not given) [Ifosfamide] (76.6021 µM), the “fraction of cells in G1 phase” value is 0.489.

Regarding `NCC1(CC(=O)O)CCCCC1` [Gabapentin] (116.794 µM), the “fraction of cells in G1 phase” value worked out at 0.543.

For the molecule `CC(C)C[C@H]1C(=O)N2CCC[C@H]2[C@]2(O)O[C@](NC(=O)[C@@H]3C=C4c5cccc6[nH]c(Br)c(c56)C[C@H]4N(C)C3)(C(C)C)C(=O)N12` [Bromocriptine mesylate] (30.5525 µM), the “fraction of cells in G1 phase” value was determined as 0.529.

For the molecule `C#C[C@]1(O)CC[C@H]2[C@@H]3CCC4=CC(=O)CCC4=C3C=C[C@@]21CC` [Gestrinone] (64.8457 µM), the “fraction of cells in G1 phase” value was found to be 0.609.

With `CC(C)NCC(O)c1ccc(N)c(C#N)c1` (stereo not given) [Cimaterol] (91.2039 µM), the “fraction of cells in G1 phase” value is 0.493.
